From ChEMBL document CHEMBL1157539, “Thousands of chemical starting points for antimalarial lead identification” (Nature, 2010)

How the values were obtained:
Type in all cases: functional
Plasmodium falciparum [1] = test: GSK_TCMDC: Inhibition of Plasmodium falciparum 3D7 in whole red blood cells, using parasite LDH activity as an index of growth. Test compounds present at 2uM
Plasmodium falciparum [2] = test: GSK_TCMDC: Inhibition of Plasmodium falciparum Dd2 in whole red blood cells, using parasite LDH activity as an index of growth. Test compounds present at 2uM
HepG2 = test: GSK_TCMDC: Percent inhibition of human HepG2 cell line. Test compounds present at 10uM.

SMILES: Clc1cc(Cl)c2c(c1)C(NCCCNc1nc3ccccc3[nH]1)CCO2 (configuration not stated)
- Inhibition (Plasmodium falciparum [1]): 100%
- Inhibition (Plasmodium falciparum [2]): 31%
- Inhibition (HepG2): 28%

SMILES: CC(C)CCN1CCCN(Cc2ccc(C(=O)Nc3ccc(F)c(F)c3)cc2)CC1.O=C(O)C(F)(F)F
- Inhibition (Plasmodium falciparum [1]): 88%
- Inhibition (Plasmodium falciparum [2]): 27%
- Inhibition (HepG2): 36%

SMILES: CC1=C(C(=O)OC(C)C)C(c2ccccc2Cl)C2=C(CC(c3ccccc3)CC2=O)N1 (configuration not stated)
- Inhibition (Plasmodium falciparum [1]): 93%
- Inhibition (Plasmodium falciparum [2]): 84%
- Inhibition (HepG2): 15%

SMILES: CCCCOc1ccccc1C(=O)NCc1csc(-c2ccccc2)n1
- Inhibition (Plasmodium falciparum [1]): 93%
- Inhibition (Plasmodium falciparum [2]): 91%
- Inhibition (HepG2): 17%

SMILES: Cc1ccc(C)c(NC(=O)NC2CCN(c3ccnc(Nc4ccc(F)cc4)n3)C2)c1 (configuration not stated)
- Inhibition (Plasmodium falciparum [1]): 100%
- Inhibition (Plasmodium falciparum [2]): 74%
- Inhibition (HepG2): 0%

SMILES: C=CCN(C(=O)c1ccc(Cl)c([N+](=O)[O-])c1)c1nc(-c2ccccc2)cs1
- Inhibition (Plasmodium falciparum [1]): 100%
- Inhibition (Plasmodium falciparum [2]): 99%
- Inhibition (HepG2): 0%

SMILES: O=C(NC1CCCCCC1)[C@@H]1CCCN1C(=O)c1ccc(O)c(-c2ccc(Cl)c(Cl)c2)c1
- Inhibition (Plasmodium falciparum [1]): 99%
- Inhibition (Plasmodium falciparum [2]): 98%
- Inhibition (HepG2): 0%

SMILES: Cc1cccc2nc(-c3ccc(-c4cccc(CNC(C)C)c4)s3)[nH]c12.O=C(O)C(F)(F)F
- Inhibition (Plasmodium falciparum [1]): 100%
- Inhibition (Plasmodium falciparum [2]): 97%
- Inhibition (HepG2): 12%

SMILES: Cl.O=[N+]([O-])c1ccc(-c2nc3cc(C4=NC5CCCCC5N4)ccc3[nH]2)cc1 (configuration not stated)
- Inhibition (Plasmodium falciparum [1]): 100%
- Inhibition (Plasmodium falciparum [2]): 30%
- Inhibition (HepG2): 0%
